# Shiga toxin inh: blocks Shiga toxin action in Vero cells; Vero cells, Shiga toxin protein synthesis inhibition reporter; inhibition, % at 38.7 µM; 9.2% of 290,000 active; AID 2315; in the data active = inhibition mostly above about 28%, no sharp cut-off; inactive = mostly below about 43%
# SARS PLP yeast: inhibitors of SARS-CoV papain-like protease in yeast | AID 485353 | S. cerevisiae expressing SARS-CoV PLpro, growth rescue | 0.19% of 330,000 active | Potency, µM (doses to about 32.9 µM), most hits filed as activators; also: nearly all actives have a fitted effect of over 55% in size
# NS1 inh: blocks influenza NS1 protein function | Potency, µM (doses to about 46.1 µM) | 0.4% of 270,000 active; also: actives are rising curves; nearly all actives have a fitted effect of over 50% in size
#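 Read-out: OD600 growth recovery of NS1-expressing budding yeast. Cells grown overnight at 30C in -URA glucose medium, washed, resuspended and diluted 1:100 in 2% galactose assay medium, pH 6.0. Same strain lacking NS1 served as positive control.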
# CHX counter: affects cycloheximide protein synthesis inhibition readout, counter-screen; cell reporter, cycloheximide protein synthesis inhibition counterscreen; 12% of 300,000 active; max response, %; AID 2314; in the data active = max response mostly above about 13%, no sharp cut-off; inactive = mostly below about 14%; also: read at 38.3 µM for the half of the compounds with a filed dose
# Hits are given with their value; . = inactive; ? = inconclusive; / = not tested or not shown; + = active, no number. This is a sample that favours compounds with a hit; in the whole collection about 12% have one here. Unless noted, calls follow the shape of the full dose curve.
SMILES,Shiga toxin inh,SARS PLP yeast,NS1 inh,CHX counter
Cc1cc(C)c(C(=O)NC2CCCc3c2cnn3-c2ccc(C)c(C)c2)c(=O)[nH]1 (centres undefined),.,.,.,27
CC1CC(C)CN(C(=O)c2ccc(NS(=O)(=O)c3ccc4[nH]c(=O)[nH]c4c3)cc2)C1 (centres undefined),/,.,/,/
O=C(N/N=C/c1cccnc1)c1ccccc1Br,.,.,.,.
Cc1cc(C(=O)COC(=O)c2ccc(O)cc2)c(C)n1Cc1ccco1,66,.,.,67
O=C(NCc1nc2ccccc2[nH]1)C1=C[C@H](c2coc3ccccc3c2=O)C[C@H](OCc2ccc(CO)cc2)O1,.,.,.,.
CCOC(=O)c1c(C)nc(-c2ccccc2)nc1NC(C)=O,.,.,.,.
COc1ccc(-c2nc(CS(=O)(=O)CC(=O)NCc3cccc(F)c3)c(C)o2)cc1,.,.,.,.
O=C(/C=C/NCc1cccnc1)c1ccc(-c2ccccc2)cc1,90.5,.,.,33.4
CCCS(=O)(=O)c1nc(S(=O)(=O)c2ccc(C)cc2)c(NCCCn2ccnc2)s1,.,.,.,.
C#CCn1c(=O)c2c(nc(/C=C/c3cccc(OC)c3)n2C)n(CCCOP(=O)(O)O)c1=O,.,/,/,.
O=C(COC(=O)C1CCN(C(=O)Nc2ccccc2)CC1)NCC(F)(F)F,.,.,/,.
O=[N+]([O-])c1cc(-c2n[nH]c(-c3ccccc3)n2)cc([N+](=O)[O-])c1,.,.,.,.
Cc1cc(C)nc(N/N=C/c2ccc(N3CCOCC3)cc2)n1,.,.,.,.
CCOC(=O)CCn1nc(-c2ccc(Cl)cc2)cc1N,.,.,.,20
COc1ccccc1C(=O)Nc1nnc(SCC(=O)NCC2CCCO2)s1 (centres undefined),115,.,.,40
Cc1c(-c2nnc(SCC(=O)O)n2-c2ccccc2Br)nnn1-c1ccccc1,.,.,.,.
CCn1nc(C)c(/C=N/NC(=O)Cn2nccc2C)c1C,72,.,.,37
COc1cccc(C(=O)NN2CC(O)=C(c3nc4ccccc4s3)C2=N)c1,.,.,.,.
O=C(O)c1ccc(-n2cc(-c3cc4ccccc4oc3=O)[nH]c2=S)cc1,64,.,.,32
O=C(NCCc1ccccc1C(F)(F)F)C1CCC(=O)N(C2CC2)C1 (centres undefined),.,.,.,.
Oc1ccc2cccnc2c1,.,.,.,.
C=C(C)CNC(=S)Nc1nc2c(cc1C(=O)OCC)CCCC2,+,.,.,.
Cc1ccc2nc(NC(=O)c3ccc(OCC4CCCO4)cc3)sc2c1 (centres undefined),92.5,.,.,46.1
COc1ccc(-c2csc(C)n2)cc1OC,.,.,.,.
Cc1nnc(SCC(=O)Nc2cc(-c3cc(C)c(C)cc3C)nn2-c2ccccc2)s1,.,.,.,.
SMILES,Shiga toxin inh,SARS PLP yeast,NS1 inh,CHX counter
COc1ccc(C2CC(=O)N(CC(=O)NCC3CCCO3)c3ccccc3S2)cc1OC (centres undefined),.,.,/,25
COc1cccc(OCCCCSc2ncccn2)c1,.,.,.,.
CCC(=O)Nc1nc2cc(OC)ccc2s1,183,.,.,55
CCC(=O)Nc1cccc(-n2nnnc2SCC(=O)N2CCCCC2)c1,.,.,.,18
COc1cccc(/C=N/N2CCN(Cc3ccccc3)CC2)c1O,.,.,.,24
Cc1cccnc1NC(=O)CNC(=O)COc1ccccc1,/,.,/,/
O=C(Nc1cccnc1Cl)c1cc2ccccc2o1,66.4,.,.,37.9
O=C(Cc1ccc(Cl)cc1)NNC(=O)C1CC=CCC1C(=O)O (centres undefined),.,.,.,.
CCN(CC)S(=O)(=O)c1ccc(N2CCc3ccccc3C2)nc1,.,.,.,36.9
CCC(=O)Nc1nc2ccc3nc(C)sc3c2s1,62,.,.,55
CC1CCN(c2ccc(C(=O)O)cc2N)CC1,.,.,.,25.4
COc1ccc(/C(N)=N/OC(=O)CCC2CCCC2)cc1OC,57.9,.,.,22.5
COC(C(=O)N/N=C(\C)c1ccc(C(C)(C)C)cc1)c1ccccc1 (centres undefined),.,.,.,.
CCOC(=O)N/N=C/c1c(F)c(F)c(F)c(F)c1F,.,.,.,.
COc1ccc(/C=C2\SC(=S)N(CC(=O)NCCO)C2=O)cc1,.,.,/,21
O=C(CSc1ncnc2sc3c(c12)CCCC3)c1ccco1,156.3,.,.,68.3
COc1ccc(OC)c(Nc2nc(NCc3ccco3)c3ccccc3n2)c1,/,.,.,.
Cc1cccc(-c2nnc(SCc3ccccc3)o2)c1,92,.,.,28
O=C(N/N=C\c1c(O)ccc2ccccc12)c1ccc(S(=O)(=O)N2CCCCC2)cc1,.,3.98µM,.,.
COc1cccc(/C=C/C(=O)Oc2ccc(C(=O)c3ccc(F)cc3)cc2)c1,.,.,.,.
CCN(CC(=O)Nc1ccc(C(C)=O)cc1)CC(=O)Nc1cccc(OC)c1,.,.,/,.
Cn1c(NCc2cc(Br)ccc2O)nc2ccccc21,66,.,.,27
Cc1ccc(CNC(=O)/C=C/c2cccs2)cc1,78,.,.,27
O=C1NC2(CCCCC2)N=C1c1ccc(Br)cc1,.,.,.,15.0
CN(CC(=O)Nc1ccc2c(c1)OCO2)S(=O)(=O)c1ccc(F)cc1,.,.,.,.
SMILES,Shiga toxin inh,SARS PLP yeast,NS1 inh,CHX counter
N/C(=N\OC(=O)c1ccco1)c1cccnc1,108.6,.,.,34.4
CCOc1ccc(CN(C)CC(=O)Nc2ccc3c(c2)CCC3)cc1OC,.,.,/,.
O=C(Nc1ccncc1)Nc1ccncc1,.,.,/,.
CC(NC(=O)COC(=O)CSc1ccc(F)cc1)c1ccc(F)cc1 (centres undefined),/,.,/,/
O=C(NCCC1CC1(Cl)Cl)Nc1ccccc1 (centres undefined),53.5,.,.,.
O=C(Nc1ccccc1C(=O)Nc1ccc(Br)cn1)c1ccccc1Cl,/,.,/,/
COc1ccc2sc(NCc3ccccc3)nc2c1,146,.,.,48
Cc1cc(C(=O)COC(=O)CCC(=O)c2ccc3c(c2)OCCO3)c(C)n1Cc1ccco1,.,.,.,.
O=C(O)COc1ccccc1/C=N/NC(=O)COc1ccc(-c2ccccc2)cc1,.,.,.,.
COc1ccc([C@@H]2CC(=O)c3c(O)cc(O[C@@H]4O[C@H](CO)[C@@H](O)[C@H](O)[C@H]4O[C@@H]4O[C@@H](C)[C@H](O)[C@@H](O)[C@H]4O)cc3O2)cc1,.,/,/,.
CNC(=S)NNS(=O)(=O)c1ccc(OC)cc1OC,.,.,/,.
CCOC(=O)C1=C(C)Nc2ccccc2S1,31.1,.,.,23.2
Cc1cccc2sc(N(CCCN(C)C)C(=O)c3ccc4ncsc4c3)nc12,38,.,.,20
Cc1ccc(/C=N/NC(=O)Nc2ccccc2)o1,99.9,.,.,53.8
COCCCNC(=O)CCCOc1ccccc1,.,.,.,31.3
CC(C)CCN(C(=S)NC(=O)C1CCCCC1)c1c(N)n(Cc2ccccc2)c(=O)[nH]c1=O,.,.,/,.
O=C(COC(=O)/C=C/c1cccc([N+](=O)[O-])c1)NCC1CCCO1 (centres undefined),.,.,/,.
CCOCCOC(=O)C1=C(C)Nc2ccc(C)cc2S1,.,.,.,21.8
COc1ccc(CCNc2ncccc2C#N)cc1OC,88,.,.,44
Nc1ccccc1C(=O)NNc1c2ccccc2nc2ccccc12,111.0,.,.,18.6
O=C(CCl)N=c1sccn1Cc1ccc(Cl)cc1Cl,.,.,/,28
CCOC(=O)Cn1cc(/C=C(/C#N)C(=O)NC(C)C)c2ccccc21,.,.,.,.
O=C(Nc1ccc(N2CCOCC2)c(Cl)c1)c1ccc(F)cc1,18.1,.,.,31.2
N#Cc1nc(COc2ccccc2)oc1N1CCN(Cc2ccccc2)CC1,.,.,.,.
